Source: PubChem BioAssay
NALP1 yeast inh – blocks the NALP1 inflammasome reconstituted in yeast; S. cerevisiae NALP1/ASC/caspase-1 growth, X-gal OD620, 72 h; inhibition, % at 10 µM; 0.61% of 280,000 active; in the data active = inhibition mostly above about 24%, no sharp cut-off; inactive = mostly below about 32%
tim10-1 inh – growth inhibitors of tim10-1 mutant yeast; S. cerevisiae tim10-1 ts strain growth, BacTiter-Glo, 24 h; inhibition, % at 20 µM; 2.2% of 330,000 active; AID 463190;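 active = inhibition of at least 40%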;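 note: mutant grown at 25 °C; 0% = DMSO wells with yeast and 100% = wells holding no yeast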
tim23-1 inh – tim23-1 yeast growth inhibition | S. cerevisiae tim23-1 growth, BacTiter-Glo luminescence, 24 h | inhibition, % at 20 µM | 1.3% of 330,000 active;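 active = growth inhibition of the mutant yeast at or above 50%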;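 note: temperature-sensitive mutant grown at 25 °C; plate controls were DMSO-treated mutant yeast for no effect and medium wells lacking yeast for full effect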
NLRP3 yeast inh – inhibitors of NALP3 inflammasome in yeast; Yeast reconstituted NLRP3/ASC/caspase-1, beta-gal luminescence, 24 h; inhibition, % at 10 µM; 0.39% of 330,000 active;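 active = inhibition of 50% or more; inactive = inhibition below 50%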;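 note: plate controls were induced DMSO wells for no effect and uninduced yeast grown without galactose for full effect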
TIM10 inh – TIM10 yeast growth inhibition. S. cerevisiae TIM10 strain growth, BacTiter-Glo luminescence, 24 h. inhibition, % at 10 µM. 1.4% of 330,000 active. AID 463195;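 active = inhibition of 40% or more at the single tested concentration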;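 note: wild-type TIM10 isogenic control strain grown at permissive 25 °C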
PfHsp90 yeast 2 – reduces growth (ATP signal) of yeast expressing P. falciparum Hsp90; S. cerevisiae expressing PfHsp90, BacTiter-Glo ATP, 48 h; yeast lacking PDR1 and PDR3 efflux regulators; inhibition, % at 9.4 µM; 0.32% of 310,000 active;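 active = every replicate shows inhibition above about 80%, whatever the replicate mean, limit read from the data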;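 note: 0% = DMSO neutral controls and 100% = 20 µM radicicol positive controls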
tim10 confirm – confirmation of TIM10 yeast growth inhibitors; S. cerevisiae tim10 strain growth, BacTiter-Glo luminescence, 24 h; inhibition, % at 10 µM; shares compounds with TIM10 inh; 63% of 4,600 active;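 active = inhibition of yeast growth at or above a set limit in either of two replicates at 10 µM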;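 note: this counterscreen used the strain with wild-type TIM10; 0% = yeast with DMSO and 100% = medium wells lacking yeast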
The depositor's hits bear a star; . = no result shown. This is a sample that favours compounds with a hit; in the whole collection about 4.1% have one here.

SMILES | NALP1 yeast inh | tim10-1 inh | tim23-1 inh | NLRP3 yeast inh | TIM10 inh | PfHsp90 yeast 2 | tim10 confirm
Cc1ccc(OC(C)C(=O)Nc2ncc(Cl)cc2Cl)c([N+](=O)[O-])n1 (stereo not given) | . | -43 | 25 | 11 | -23 | -11 | .
CN(c1ccccc1)c1nc(N)c([N+](=O)[O-])c(N2CCCCCC2)n1 | -6 | 24 | 41 | 27 | 45* | -1 | 17
Cc1cc(C)c2c(N)c3ccccc3nc2n1 | 33 | 36 | 1 | 6 | 45* | -18 | 22
COc1cc(C(=O)Nc2nnc(CC(=O)NCc3ccccc3)s2)cc(OC)c1OC | -1 | 3 | 0 | 13 | 11 | 5 | .
O=C(Cc1cccc(NC(=O)C2CCCN(C(=O)C3CC3)C2)c1)Nc1cccc(C(=O)N2CCOCC2)c1 (stereo not given) | . | . | . | . | . | 1 | .
C/C(=N\Nc1ccc(Cl)cc1)c1ccccn1 | 9 | 32 | 40 | 9 | 52* | 4 | 34*
OCc1cn(-c2ccccc2)nc1-c1ccc2c(c1)OCCO2 | 9 | 22 | -14 | 23 | 2 | -24 | .
COc1ccccc1/C=C/C1(C(=O)NC2CCCC2)CC(=O)N1c1ccc(F)cc1 (stereo not given) | -5 | 38 | 35 | 3 | 41* | -2 | 21
COc1ccccc1CNc1ccc(N2CCCCC2)cc1 | -2 | 16 | 13 | 34 | 54* | 36 | 14
Cc1ccc(S(=O)(=O)n2nc(OC(=O)c3cccs3)cc2N)cc1 | 0 | 34 | 37 | -1 | 47* | -14 | 18
O=[N+]([O-])c1cc([N+](=O)[O-])c2c(=Nc3ccccc3)n(-c3ccccc3)n(O)c2c1 | -12 | 18 | 48 | 20 | 50* | -33 | 66*
CC(C)(C)OC(=O)N1Cc2[nH]c3ccccc3c2C[C@@H]1C(=O)O | . | 1 | 9 | 21 | 6 | -12 | .
COCCCNC(=O)C[C@H]1C[C@H](C(=O)N(C(C)C)C(C)C)[C@@]2(C)c3[nH]c4ccc(Cl)cc4c3CCN2C1=O | . | 12 | 27 | . | 2 | 6 | .
O=C(C[C@@H]1C/C=C\C[C@H](Cc2ccc(F)cc2)C(=O)OC[C@H]2CCCN2C1=O)N[C@H](CO)Cc1ccccc1 | . | 8 | -11 | -7 | -6 | -1 | .
CC(=O)Nc1cccc(Oc2nc(-c3ccccn3)nc3ccccc23)c1 | -1 | 36 | 28 | 5 | 45* | -12 | 33*
CCOC(=O)c1sc2nc(CSc3ccccc3)nc(N3CCCN(C)CC3)c2c1C | 12 | 0 | 4 | 40 | 41* | 18 | 30
CCOC(=O)N1CCN(C(=O)c2ccc3c(c2)sc2nc(-c4ccc(OC)cc4)cn23)CC1 | 34 | 18 | 16 | 18 | 50* | -18 | 44*
Cn1c2ccc(Br)cc2c2nnc(SCC(=O)O)nc21 | -10 | 31 | 28 | 16 | 60* | -15 | 75*
Cc1ccccc1-c1cn(-c2ccccc2)c(=S)[nH]1 | 1 | 16 | 37 | 25 | 41* | 6 | 51*
CC(C)[C@H](NS(=O)(=O)c1cccc(Cl)c1)C(=O)OCC(=O)N1CCN(c2ccccc2)CC1 | 24 | 39 | 21 | 4 | 47* | 10 | -7
COc1ccccc1C1CC(c2ccccc2)=NN1C(=S)Nc1ccccc1 (stereo not given) | -9 | 16 | 30 | 13 | 41* | 0 | 26
COc1ccc(-c2csc(NC3=NCCCCC3)n2)cc1 | 4 | 16 | 30 | 31 | 27 | 32 | .
CC(C)(C)c1ccc(/C=N/NC(=S)NC2CCCCC2)cc1 | 9 | 35 | 37 | 15 | 96* | -21 | 48*
COc1cc(OC)cc(C(=O)Nc2ccccc2-c2nnn(CC(=O)Nc3cc(C)on3)n2)c1 | -2 | 10 | -3 | -3 | -3 | -10 | .
CC(C)n1c(N2CCN(C(=O)Nc3ccccc3)CC2)nc2ccccc21 | 2 | 20 | 24 | 3 | 44* | -12 | 43*
SMILES | NALP1 yeast inh | tim10-1 inh | tim23-1 inh | NLRP3 yeast inh | TIM10 inh | PfHsp90 yeast 2 | tim10 confirm
COc1ccc([C@H]2CC(=O)C=C(c3c(C)cc(C)cc3C)C2)cc1 | . | 1 | 14 | 4 | -3 | 33 | .
O=S(=O)(NCC1CN(S(=O)(=O)c2c(F)cccc2F)C1)c1ccc2c(c1)OCCO2 | . | 9 | 10 | 14 | -9 | -7 | .
COc1ccc(-c2cc(=Nc3ccc(C)cc3)c3ccccc3o2)cc1 | -3 | 37 | 48 | 25 | 55* | -6 | 47*
COc1ccccc1N(C)S(=O)(=O)c1ccc(C(=O)NCCc2ccc(F)cc2)cc1 | 4 | 29 | 39 | 5 | 46* | -21 | 51*
CN(Cc1ccccc1)C(=O)c1cccc(NC(=O)Cc2ccc(NC(=O)C3CCCN(C(=O)c4ccccc4)C3)cc2)c1 (stereo not given) | . | . | . | . | . | 17 | .
COc1cc2c(cc1OC)CN(C(=O)c1ccc([N+](=O)[O-])o1)CC2 | -28 | 35 | 31 | 6 | 68* | 27 | 75*
Cc1cccc(C(=O)NNC(=O)C23CC4CC(CC(C4)C2)C3)c1O | 13 | 4 | 28 | 28 | 49* | 0 | 46*
Cc1c(Cl)cccc1NC(=S)NCCCN(C)C | 28 | 8 | 3 | 8 | 46* | 2 | -2
COc1ccc(C)cc1Nc1n[n+](-c2ccccc2)c(-c2ccc(SC)cc2)s1 | 2 | -10 | 6 | 22 | 5 | 6 | .
Cc1cc(C(F)F)n2nc(C(=O)Nc3ccccc3F)nc2n1 | 6 | -20 | -4 | 23 | 64* | -17 | -8
O=C(NCCc1ccc(F)cc1)c1ccc(S(=O)(=O)N2CCCC2)cc1 | . | 20 | 36 | 12 | 22 | 7 | .
O=C1C=C(c2ccc3[nH]ccc3c2)CCC1 | . | 24 | 27 | 26 | 2 | -12 | .
Cc1ccc(C2CC(C(F)(F)F)n3ncc(C(=O)NCc4ccco4)c3N2)cc1 (stereo not given) | 23 | 36 | 49 | 19 | 47* | . | 32*
Cc1ccc(S(=O)(=O)c2nc(S(C)(=O)=O)sc2N2CCC(O)CC2)cc1 | 27 | -4 | -8 | -10 | 1 | -58 | .
O=C(CCS(=O)(=O)c1ccccc1)Nc1ncc([N+](=O)[O-])s1 | -20 | 25 | 35 | -3 | 41* | 6 | 33*
CN1CCc2c(OCC(=O)N3N=C(c4cccs4)CC3c3ccc(F)cc3)cccc2C1=O (stereo not given) | 36 | 30 | 43 | 2 | 40 | -15 | -26
O=C(NCC1(c2ccccc2)CCCC1)c1ccc(Br)cc1 | 20 | 35 | 36 | 8 | 41* | -9 | 13
O=C(Nc1ccc(Cl)c(Cl)c1)N1CCSC1c1ccco1 (stereo not given) | 3 | 24 | 34 | 21 | 48* | -37 | 31*
Cc1cc(C)cc(NC(=O)COc2coc(CN3CCc4ccccc4C3)cc2=O)c1 | . | 5 | -5 | 24 | 9 | -24 | .
O=S(=O)(NCc1ccc2c(c1)OCO2)c1ccc2c(c1)oc1ccccc12 | 20 | 30 | 40 | 11 | 46* | 1 | 28*
Cc1ccc(C(=O)NCCCNC(=O)Cc2ccccc2)cn1 | 26 | 17 | 22 | 5 | -4 | -16 | .
Cc1ccc(C(=O)NCCCNC(=O)Cc2ccc(Cl)cc2)cn1 | . | 4 | 10 | -2 | 1 | -12 | .
